Laboratory results as given in PubChem BioAssay (NCI).
This is part of a sample that, as a whole, favours compounds with a hit. Of some 83,000 tested, about 20% had one in any assay.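 Plates (96-well) were seeded with cells, treated with compound at one concentration, and incubated for 48 hours before percent growth was determined.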 Active and inactive are the calls of the source. How the source made its calls: active means growth percent below 10; inactive means the rest.

Assays:
Test in all cases: NCI-60 one-dose screen, 48 h (100 = growth as untreated, 0 = no growth, -100 = all killed)
Conditions in all cases: 10 µM unless noted
NCI-H23 lung = tested on: NCI-H23 lung
NCI-H226 lung = tested on: NCI-H226 lung
NCI-H322M lung = tested on: NCI-H322M lung
HOP-62 NSCLC = tested on: HOP-62 NSCLC
NCI-H460 lung = tested on: NCI-H460 lung
HOP-92 NSCLC = tested on: HOP-92 NSCLC
NCI-H522 lung = tested on: NCI-H522 lung
A549/ATCC NSCLC = tested on: A549/ATCC NSCLC
786-0 renal = tested on: 786-0 renal
COLO 205 colon = tested on: COLO 205 colon
DU-145 prostate = tested on: DU-145 prostate
K-562 leukemia = tested on: K-562 leukemia
MALME-3M melanoma = tested on: MALME-3M melanoma
MDA-MB-231 breast = tested on: MDA-MB-231 breast
RXF 393 renal = tested on: RXF 393 renal
SF-268 CNS = tested on: SF-268 CNS
SF-295 CNS = tested on: SF-295 CNS
SF-539 CNS = tested on: SF-539 CNS
UACC-257 melanoma = tested on: UACC-257 melanoma
M14 melanoma = tested on: M14 melanoma

Measured: growth

CCCCCCNC(=O)Oc1ccc(/C(=C(/CC)Cc2ccccc2)c2ccc(OCCCN(C)C)cc2)cc1
inactive: NCI-H23 lung 79% | NCI-H226 lung 95.5% | NCI-H322M lung 89.3% | HOP-62 NSCLC 83.2% | NCI-H460 lung 40.2% | HOP-92 NSCLC 54.3% | NCI-H522 lung 89% | A549/ATCC NSCLC 71.6% | 786-0 renal 68.8% | COLO 205 colon 65.6% | DU-145 prostate 89.4% | MALME-3M melanoma 83.3% | MDA-MB-231 breast 67.5% | RXF 393 renal 80.3% | SF-268 CNS 80.8% | SF-295 CNS 116% | SF-539 CNS 99.1% | UACC-257 melanoma 80.8% | M14 melanoma 85.2%
active: K-562 leukemia 7.11%

Cc1ccc(-c2nc3nc(-c4ccc(Cl)cc4)nc(N4CCCNCC4)c3o2)cc1
inactive: NCI-H23 lung 96.4% | NCI-H226 lung 111% | NCI-H322M lung 17.4% | HOP-62 NSCLC 97.6% | HOP-92 NSCLC 83.6% | NCI-H522 lung 62.2% | MALME-3M melanoma 91.8% | RXF 393 renal 80.2% | SF-268 CNS 97% | SF-295 CNS 85.3% | UACC-257 melanoma 103%
active: NCI-H460 lung -81.6% | A549/ATCC NSCLC -81.6% | 786-0 renal -82.9% | COLO 205 colon -66.4% | DU-145 prostate -21.9% | K-562 leukemia -56.7% | MDA-MB-231 breast -75.7% | SF-539 CNS -96.1% | M14 melanoma -75.9%

COc1ccc2c(c1)CCNC21C(=O)Nc2c(Br)cc(Br)cc21 (stereo not given)
inactive: NCI-H23 lung 98.4% | NCI-H226 lung 101% | NCI-H322M lung 90.3% | HOP-62 NSCLC 86.1% | NCI-H460 lung 101% | HOP-92 NSCLC 93.2% | NCI-H522 lung 91.6% | A549/ATCC NSCLC 99.2% | 786-0 renal 94.8% | COLO 205 colon 112% | DU-145 prostate 110% | K-562 leukemia 98.8% | MALME-3M melanoma 88.3% | MDA-MB-231 breast 74.7% | RXF 393 renal 133% | SF-268 CNS 100% | SF-295 CNS 103% | SF-539 CNS 94% | UACC-257 melanoma 100% | M14 melanoma 97.7%

Cc1ccc(S(=O)(=O)Nc2cc(Sc3ccccc3)c(O)c3ccccc23)cc1
active: MDA-MB-231 breast -1.57%
inactive: NCI-H23 lung 58% | NCI-H226 lung 96% | NCI-H322M lung 102% | HOP-62 NSCLC 112% | NCI-H460 lung 105% | HOP-92 NSCLC 18.2% | NCI-H522 lung 81% | A549/ATCC NSCLC 90.3% | 786-0 renal 104% | COLO 205 colon 108% | DU-145 prostate 84.3% | K-562 leukemia 41.1% | MALME-3M melanoma 77.7% | RXF 393 renal 105% | SF-268 CNS 65.8% | SF-295 CNS 96.8% | SF-539 CNS 92.9% | UACC-257 melanoma 62.8% | M14 melanoma 107%

Cn1cc2c(=O)nc3c(-c4nc5ccccc5[nH]4)n[nH]n3c2n1
inactive: NCI-H23 lung 78.6% | NCI-H226 lung 96.4% | NCI-H322M lung 91.8% | HOP-62 NSCLC 73% | NCI-H460 lung 81.9% | HOP-92 NSCLC 83.6% | A549/ATCC NSCLC 79.2% | 786-0 renal 80.7% | COLO 205 colon 114% | DU-145 prostate 71.8% | K-562 leukemia 61.1% | MALME-3M melanoma 74.1% | MDA-MB-231 breast 100% | RXF 393 renal 78.1% | SF-268 CNS 74.2% | SF-295 CNS 106% | SF-539 CNS 97% | UACC-257 melanoma 72.9% | M14 melanoma 75.8%
active: NCI-H522 lung -44.5%

CCCCC1COc2cccc3c2N1C=C/C3=C\C(=O)N(C)c1cccc(Cl)c1 (stereo not given)
inactive: NCI-H23 lung 97.5% | NCI-H226 lung 100% | NCI-H322M lung 110% | HOP-62 NSCLC 109% | NCI-H460 lung 105% | HOP-92 NSCLC 92% | NCI-H522 lung 90.1% | A549/ATCC NSCLC 99.5% | 786-0 renal 99.8% | COLO 205 colon 100% | DU-145 prostate 103% | K-562 leukemia 91% | MALME-3M melanoma 107% | MDA-MB-231 breast 103% | RXF 393 renal 108% | SF-268 CNS 97.9% | SF-295 CNS 97.6% | SF-539 CNS 104% | UACC-257 melanoma 103% | M14 melanoma 102%

Clc1nccc2c(-c3csc(-c4c[nH]c5ccc(Br)cc45)n3)c[nH]c12
active: HOP-62 NSCLC 7.78% | NCI-H460 lung -5.23% | HOP-92 NSCLC 6.84% | NCI-H522 lung 1.55% | 786-0 renal -68.2% | COLO 205 colon 7.99% | K-562 leukemia 3.99% | MALME-3M melanoma 8.43% | RXF 393 renal -14.8% | SF-295 CNS -10.3% | UACC-257 melanoma -48.9% | M14 melanoma -34.3%
inactive: NCI-H23 lung 31.9% | NCI-H226 lung 33.6% | NCI-H322M lung 70.4% | A549/ATCC NSCLC 15.1% | DU-145 prostate 29% | MDA-MB-231 breast 14.4% | SF-268 CNS 55.6% | SF-539 CNS 15.3%
